Data on 39 compounds can be found in PubChem BioAssay (NCATS).

Results filed as inconclusive are left out. Values without a mark were called inactive. Calls follow the shape of the dose curve; as a rule, active = well fitted curve in either direction with a large enough effect (not every such curve was filed as active); inconclusive = small, poorly fitted or top-dose-only effect, or another doubt; inactive = flat fitted curve, though single readings scatter.
% is scaled to controls: 0 for no effect and ±100 for the full control effect.

The nature of one test: AP1 Signaling Pathway (AID 357).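 Also: ME-180 reporter cells stimulated with EGF at its EC50 level.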 Conditions: ME-180 (cervical carcinoma) AP-1-bla reporter, EGF-induced, beta-lactamase ratio, 5 h; at 17.2 µM (top of the series) unless noted. The procedure, abridged:
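Beta-lactamase reporter under AP-1 response element, ME-180 background. Stimulus: EC50 EGF. Compound exposure 5 h, 37 °C. Detection: CCF4, 2.5 h RT, 460/530 nm. Values: AC50 from titration.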
Take `CC(=O)Nn1cnc2c(c1=O)C1(CCCC1)Cc1ccccc1-2`: the activity change, negative = inhibition was -8.59%.
On the same count and under the same terms, in the case of `O=C(O)C1CSC(CCc2ccccc2)N1` (stereo not drawn) it was 19.9%.
Consider `Cn1c(N)c(C#N)c2c(c1=S)CSC(C)(C)C2`, for which the activity change, negative = inhibition is 1.02%.
The same measure, in the same setting: in the case of `CCOC(=O)c1[nH]c2ccccc2c1NC(=O)CCN1CCN(C(=O)OCC)CC1` it was -2.19%; in that of `Cc1c(OCc2ccccc2)c(=O)ccn1Cc1ccccc1`, -8.27%.
The same measure, in the same setting: in the case of `COc1ccc(/C=C(/C#N)c2cccnc2)cc1OC` it was -13.8%; in that of `CCN1CCc2c(C#N)c(NCc3ccccc3)nc(N(CC)CC)c2C1`, 2.07%; in that of `O=C(c1ccccc1)c1cc(-c2ccccc2)on1`, -5.5%.
Still for that read-out and setting: in the case of `Cc1c(N2C(=O)SC(CC(=O)O)C2=O)c(=O)n(-c2ccccc2)n1C` (stereo not drawn) it was -20.4%; in that of `COc1ccc(-c2nnc3sc(-c4c(OC)cccc4OC)nn23)cc1`, -13.7%.
With `CCCCc1cc(=O)oc2c(CN3CCCC3)c(O)ccc12`, the activity change, negative = inhibition was 9.79%.
On the same count and under the same terms, to `COc1cc(=O)n2c(-c3ccccc3)csc2n1` belongs 6.57%.
The same measure, in the same setting: in the case of `Cn1ncc2nnn(-c3ccccc3)c(=O)c21` it was 3.86%; in that of `Cc1cc2nncn2c(Cc2ccccc2)n1`, -3.42%.
Still for that read-out and setting: in the case of `Cc1nnc2n(-c3ccccc3)c(=O)c3c4c(sc3n12)CC(C)CC4` (stereo not drawn) it was 3.4%; in that of `COC(=O)CNC(=O)c1c(C)cc(=O)oc1C`, 21.5%.
As to `Cc1nc(NCCO)c(C#N)c2c1COC(C)(C)C2`, the activity change, negative = inhibition is -5.08%.
As for `Cn1ncc(N=Cc2ccccc2)c1C(N)=O`, the activity change, negative = inhibition is 5.51%.
For `CN(C)CCOC(=O)Cc1ccc(Cl)cc1`, the activity change, negative = inhibition is 12%.
Same read-out and setting: in the case of `Cc1cc(C)n(CC2CC(=O)N(c3cc(Cl)cc(Cl)c3)C2=O)n1` (stereo not drawn) it was -15.1%; in that of `COC(=O)c1[nH]c2ccc(Cl)cc2c1NC(=O)C1CC1`, -4.32%.
Same read-out and setting: in the case of `O=C(Nc1ccc2c(c1)OCO2)c1cc2n(n1)C(C(F)(F)F)CC(c1ccccc1)N2` (stereo not drawn) it was 6.53%; in that of `CN(C)C=C1C(=O)c2ccccc2C1=O`, 6.29%; in that of `CCN(CC)CCN1C(=O)C(=O)/C(=C(/O)c2c(C)[nH]c(C(=O)OC)c2C)C1c1cccc(OC)c1` (stereo not drawn), 1.88%.
Still for that read-out and setting: to `CCOC(=O)Oc1ccc2c(c1)C(C)=CC(C)(C)N2C(=O)OCC` belongs 4.5%.
As to `Nc1nnc(CSc2ccc(Cl)cc2)s1`, the activity change, negative = inhibition is 18.1%.
Regarding `COC(=O)CNc1nc(-c2cccnc2)nc2ccccc12`, the activity change, negative = inhibition was -12.5%.
The same measure, in the same setting: in the case of `O=C(Oc1ccccc1)c1c(Cl)cccc1P(=O)(O)O` it was 7.32%.
As for `O=C(c1ccco1)N1CCN(c2ncnc3c2[nH]c2ccccc23)CC1`, the activity change, negative = inhibition is -12%.
Still for that read-out and setting: in the case of `Cn1c(NCCN2CCCCC2)cc(=O)n(C)c1=O` it was 6.19%.
Same read-out and setting: in the case of `O=C1NC2c3ccccc3C(=O)N2c2c1cnn2-c1ccccc1` (stereo not drawn) it was -6.7%.
On the same count and under the same terms, to `CC(=O)c1c(C(C)=O)c(C)n(NC(=O)c2ccncc2)c1C` belongs 2.53%; to `COCCOC(=O)c1c(C)nc(SCC(=O)Nc2ccc(OC)cc2)c(C#N)c1-c1ccco1`, -13.3%.
Turning to `COC(=O)C(NC(=O)c1ccco1)(Nc1nc(C)cs1)C(F)(F)F` (stereo not drawn), the activity change, negative = inhibition is -3.01%.
On the same count and under the same terms, in the case of `COc1ccc(C(CC(=O)O)NC(=O)OC(C)(C)C)cc1` (stereo not drawn) it was 12.1%; in that of `O=S(=O)(c1ccc2ccccc2c1)N(CC(O)CN1CCOCC1)c1ccccc1` (stereo not drawn), -11.7%; in that of `COC(=O)C(NC(C)=O)(Nc1nc2ccc(S(C)(=O)=O)cc2s1)C(F)(F)F` (stereo not drawn), -0.134%.
Same read-out and setting: in the case of `N#Cc1ccc(-c2cccnc2)nc1SCC(=O)Nc1sc2c(c1C#N)CCC2` it was -1.23%; in that of `CCOc1c(C)cc2[nH]c(CCC(=O)O)nc2c1C`, 7.73%.

A short description of another test: NFAT Signaling Pathway (AID 444).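 Also: carbachol stimulus at about its EC50 of 1 µM final.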 The note with it: Jurkat NFAT-bla M1, carbachol, beta-lactamase ratio, 5 h; at 17.2 µM (top of the series) unless noted. The procedure, abridged: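 Jurkat cells carrying an NFAT-driven β-lactamase reporter and co-transfected muscarinic M1 receptor were treated with compound plus carbachol (1 uM final, an EC50 level) for 5 h at 37 °C. CCF4 loading followed for 1 h at RT; 460/530 nm ratio gave %activity.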
Turning to `CC(=O)Nn1cnc2c(c1=O)C1(CCCC1)Cc1ccccc1-2`, the activity change, negative = inhibition was -0.355%.
On to `O=C(O)C1CSC(CCc2ccccc2)N1` (stereo not drawn), for which the activity change, negative = inhibition is -1.74%.
Still for that read-out and setting: in the case of `Cn1c(N)c(C#N)c2c(c1=S)CSC(C)(C)C2` it was -25.2%.
Still for that read-out and setting: in the case of `CCOC(=O)c1[nH]c2ccccc2c1NC(=O)CCN1CCN(C(=O)OCC)CC1` it was 1.86%.
Same read-out and setting: to `Cc1c(OCc2ccccc2)c(=O)ccn1Cc1ccccc1` belongs -0.234%; to `COc1ccc(/C=C(/C#N)c2cccnc2)cc1OC`, -0.696%; to `CCN1CCc2c(C#N)c(NCc3ccccc3)nc(N(CC)CC)c2C1`, 1.29%.
As to `O=C(c1ccccc1)c1cc(-c2ccccc2)on1`, the activity change, negative = inhibition was -10%.
Same read-out and setting: to `Cc1c(N2C(=O)SC(CC(=O)O)C2=O)c(=O)n(-c2ccccc2)n1C` (stereo not drawn) belongs 10.6%; to `COc1ccc(-c2nnc3sc(-c4c(OC)cccc4OC)nn23)cc1`, -15.1%.
Same read-out and setting: in the case of `CCCCc1cc(=O)oc2c(CN3CCCC3)c(O)ccc12` it was 2.24%; in that of `COc1cc(=O)n2c(-c3ccccc3)csc2n1`, 0.0134%.
Still for that read-out and setting: in the case of `Cn1ncc2nnn(-c3ccccc3)c(=O)c21` it was -4.96%; in that of `Cc1cc2nncn2c(Cc2ccccc2)n1`, -3.53%.
`Cc1nnc2n(-c3ccccc3)c(=O)c3c4c(sc3n12)CC(C)CC4` (stereo not drawn): the activity change, negative = inhibition was -3.87%.
Consider `COC(=O)CNC(=O)c1c(C)cc(=O)oc1C`, for which the activity change, negative = inhibition was 13.6%.
On the same count and under the same terms, in the case of `Cc1nc(NCCO)c(C#N)c2c1COC(C)(C)C2` it was 2.21%.
The same measure, in the same setting: to `Cn1ncc(N=Cc2ccccc2)c1C(N)=O` belongs 6.04%.
Same read-out and setting: in the case of `CN(C)CCOC(=O)Cc1ccc(Cl)cc1` it was -7.05%; in that of `Cc1cc(C)n(CC2CC(=O)N(c3cc(Cl)cc(Cl)c3)C2=O)n1` (stereo not drawn), -7.21%; in that of `COC(=O)c1[nH]c2ccc(Cl)cc2c1NC(=O)C1CC1`, -26.4%.
For `O=C(Nc1ccc2c(c1)OCO2)c1cc2n(n1)C(C(F)(F)F)CC(c1ccccc1)N2` (stereo not drawn), the activity change, negative = inhibition was 6.64%.
Still for that read-out and setting: in the case of `CN(C)C=C1C(=O)c2ccccc2C1=O` it was 3.97%; in that of `CCN(CC)CCN1C(=O)C(=O)/C(=C(/O)c2c(C)[nH]c(C(=O)OC)c2C)C1c1cccc(OC)c1` (stereo not drawn), 3.77%; in that of `CCOC(=O)Oc1ccc2c(c1)C(C)=CC(C)(C)N2C(=O)OCC`, -5.18%.
On the same count and under the same terms, to `Nc1nnc(CSc2ccc(Cl)cc2)s1` belongs -0.614%.
On the same count and under the same terms, to `COC(=O)CNc1nc(-c2cccnc2)nc2ccccc12` belongs -5.87%; to `O=C(Oc1ccccc1)c1c(Cl)cccc1P(=O)(O)O`, 2.02%; to `O=C(c1ccco1)N1CCN(c2ncnc3c2[nH]c2ccccc23)CC1`, 11%.
Take `Cn1c(NCCN2CCCCC2)cc(=O)n(C)c1=O`: the activity change, negative = inhibition is -24.7%.
Still for that read-out and setting: in the case of `O=C1NC2c3ccccc3C(=O)N2c2c1cnn2-c1ccccc1` (stereo not drawn) it was -1.9%; in that of `CC(=O)c1c(C(C)=O)c(C)n(NC(=O)c2ccncc2)c1C`, 3.09%.
On the same count and under the same terms, in the case of `COCCOC(=O)c1c(C)nc(SCC(=O)Nc2ccc(OC)cc2)c(C#N)c1-c1ccco1` it was -14.8%; in that of `COC(=O)C(NC(=O)c1ccco1)(Nc1nc(C)cs1)C(F)(F)F` (stereo not drawn), 4.32%; in that of `COc1ccc(C(CC(=O)O)NC(=O)OC(C)(C)C)cc1` (stereo not drawn), -0.371%.
`O=S(=O)(c1ccc2ccccc2c1)N(CC(O)CN1CCOCC1)c1ccccc1` (stereo not drawn): the activity change, negative = inhibition was 4.35%.
Same read-out and setting: in the case of `COC(=O)C(NC(C)=O)(Nc1nc2ccc(S(C)(=O)=O)cc2s1)C(F)(F)F` (stereo not drawn) it was 7%; in that of `N#Cc1ccc(-c2cccnc2)nc1SCC(=O)Nc1sc2c(c1C#N)CCC2`, -7.12%; in that of `CCOc1c(C)cc2[nH]c(CCC(=O)O)nc2c1C`, -1.66%.
